Screening results from PubChem BioAssay.
Bcl-W Bim block: inhibitors of Bim-Bcl-W interaction, human; Q92843; bead-based flow cytometry, Bim peptide-Bcl-W binding; inhibition, % at 10 µM; 0.02% of 190,000 active; AID 952;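 note: 0% = bound tracer without compound and 100% = peptide blocker; higher means less fluorescent Bim peptide bound to Bcl-W beads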
Target sequence (Q92843 whole entry, looked up): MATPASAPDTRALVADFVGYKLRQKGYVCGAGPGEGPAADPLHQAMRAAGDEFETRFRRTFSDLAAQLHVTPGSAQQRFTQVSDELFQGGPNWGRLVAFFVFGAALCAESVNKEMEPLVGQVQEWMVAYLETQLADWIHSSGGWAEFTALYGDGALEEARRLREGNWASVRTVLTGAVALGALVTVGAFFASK
Arbovirus anti: blocks arbovirus infection | inhibition, % at 10 µM | arbovirus infection cell-based antiviral screen | 0.37% of 200,000 active; in the data active = inhibition above about 30%
Bim-Bcl-XL: inhibitors of Bim-Bcl-XL interaction, human | Q07817 | Bim peptide-Bcl-XL binding, bead flow cytometry, fluorescence | inhibition, % at 10 µM | 0.04% of 190,000 active
Bim-Bcl-B: disrupts Bim peptide binding to human Bcl-B; Q9HD36; bead-based flow cytometry; inhibition, % at 10 µM; 0.073% of 190,000 active;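 note: 0% = tracer peptide without compound and 100% = reference inhibitor peptide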
Bcl-2 Bim block: inhibitors of Bim-Bcl-2 interaction, human; P10415; Bead-based flow cytometry, Bim peptide-Bcl-2 binding; inhibition, % at 10 µM; 0.06% of 190,000 active; in the data active = inhibition above about 40%;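 note: 0% = no compound wells with probe peptide and 100% = reference peptide inhibitor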
Target sequence (P10415 whole entry, looked up): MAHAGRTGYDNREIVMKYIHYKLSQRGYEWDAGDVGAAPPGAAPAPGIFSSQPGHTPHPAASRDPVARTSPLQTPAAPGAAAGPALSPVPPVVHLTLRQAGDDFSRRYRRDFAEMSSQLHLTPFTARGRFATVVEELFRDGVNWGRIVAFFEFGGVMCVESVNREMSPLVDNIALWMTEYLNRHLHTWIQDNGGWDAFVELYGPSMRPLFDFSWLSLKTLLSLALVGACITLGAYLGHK
Bfl-1 Bim block: disrupts Bim binding to human Bfl-1. Bead-based flow cytometry, Bim-Bfl-1 binding inhibition. inhibition, % at 10 µM. 0.12% of 190,000 active;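 note: 0% = wells without compound plus tracer and 100% = blocker peptide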
Target sequence (Q16548 whole entry, looked up): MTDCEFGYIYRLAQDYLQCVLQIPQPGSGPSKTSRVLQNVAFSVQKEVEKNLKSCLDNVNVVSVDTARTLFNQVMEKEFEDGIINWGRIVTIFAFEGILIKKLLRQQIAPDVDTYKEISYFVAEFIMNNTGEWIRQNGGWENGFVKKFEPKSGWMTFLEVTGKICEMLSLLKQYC
The depositor's hits bear a star. Most compounds without a hit are left out; they make up all but 0.56% or so of the library. Cut-off read from the data, not from the text of the source, unless noted: active = inhibition above about 40%.

SMILES	Bcl-W Bim block	Arbovirus anti	Bim-Bcl-XL	Bim-Bcl-B	Bcl-2 Bim block	Bfl-1 Bim block
C=CCSc1nc2c(sc3nc(C)cc(C)c32)c(=O)[nH]1	-1.0	65.0*	1.0	1.0	-1.0	2.0
COc1ccc(NC(=O)Nc2ccc(Br)cn2)cc1	0.0	0.4	1.0	-1.0	-2.0	-5.0
COc1ccc(-c2cc(-c3ccccc3)nc3ncnn23)cc1	-3.0	-0.3	-1.0	-2.0	-6.0	1.0
COc1ccc(/C=N/NC(=O)c2[nH]nc3c2CCc2ccccc2-3)cc1OC	-2.0	-12.1	-10.0	-12.0	-5.0	-11.0
CCOC(=O)CNC(=O)CSc1nnc(NC(=O)c2ccccc2Cl)s1	-2.0	0.9	-3.0	-2.0	-1.0	-3.0
Cc1ccc(NC2=C(NC(=O)c3ccccc3)C(=O)c3ccccc3C2=O)cc1Cl	23.0	-37.6	1.0	0.0	13.0	50.0*
OCCC1CN(CCCn2cccn2)CCN1C1CCCCC1 (configuration not stated)	-4.0	-1.8	-2.0	-1.0	0.0	-4.0
CC(=O)NC(=O)Nc1sc(=S)n(C)c1C	37.0	0.0	49.0*	33.0	34.0	56.0*
Fc1ccc2nc(Nc3nc4c(F)cccc4s3)sc2c1	-8.0	34.2*	-8.0	-9.0	-7.0	-7.0
CSc1nc(C)c(CCO)c(=O)[nH]1	3.0	30.6*	0.0	-4.0	-3.0	-4.0
CCc1ccc(C2=CC(c3cc(Br)ccc3F)n3ncnc3N2)cc1 (configuration not stated)	-4.0	62.1*	-8.0	-7.0	1.0	-3.0
O=C(N/N=C/c1c(O)n(Cc2ccccc2)c(=O)c2ccccc12)c1cccnc1	0.0	-23.9	0.0	-5.0	0.0	-4.0
O=C(NCC(=O)N(c1cccnc1)C(C(=O)NC1CCCC1)c1ccc(F)cc1)c1ccco1 (configuration not stated)	1.0	0.7	0.0	-2.0	0.0	-4.0
O=C(CCn1c(=O)sc2ccccc21)NCCCn1ccnc1	-1.0	30.3*	1.0	0.0	-19.0	0.0
CN1CCN(CC2(O)CCN(S(=O)(=O)c3ccc(Cl)cc3)CC2)CC1	-2.0	2.1	-1.0	-4.0	-4.0	-4.0
Cc1ccc(O)c(-c2cc(C(F)(F)C(F)F)[nH]n2)c1	0.0	34.3*	-6.0	-4.0	-11.0	-11.0
O=C(O)c1cccc(NC(=S)NC(=O)c2ccc(-c3ccccc3)cc2)c1	0.0	27.8	-2.0	-4.0	-4.0	-3.0
Cc1cc(N2CCN(S(=O)(=O)c3ccc(Cl)cc3)CC2)c2ccccc2n1	-7.0	35.6*	-4.0	-4.0	-2.0	-5.0
CCCCN1C(=O)C(=Nc2cccc3cnccc23)c2ccccc21	-3.0	1.6	-5.0	-8.0	-8.0	-3.0
Cc1ccc(S(=O)(=O)N2CCN(c3ccnc4cc(Cl)ccc34)CC2)cc1C	0.0	30.3*	-3.0	-5.0	-3.0	-4.0
O=C(O)c1ccc(N2C(=O)/C(=C/c3ccc(-c4ccc([N+](=O)[O-])cc4)o3)C=C2c2ccccc2)cc1	1.0	105.8*	-2.0	9.0	5.0	1.0
CN(Cc1ccccc1)c1nc(-c2cccc([N+](=O)[O-])c2)nc2ccccc12	1.0	-2.8	-4.0	-2.0	-3.0	-5.0
NC(=O)NCCCC(=O)OCC(=O)c1ccc2ccccc2c1	-3.0	0.6	-3.0	-2.0	-3.0	-5.0
Cc1ccc(NC(=O)COc2ccc(Br)cc2CO)cc1	-3.0	36.4*	-7.0	-12.0	-13.0	-19.0
Cc1ccc2c(c1)c(Sc1ccccc1)c(CC(=O)O)n2C	0.0	31.0*	-5.0	-2.0	0.0	0.0
SMILES	Bcl-W Bim block	Arbovirus anti	Bim-Bcl-XL	Bim-Bcl-B	Bcl-2 Bim block	Bfl-1 Bim block
Cc1ccc(-c2cc(-c3ccccc3)c(C#N)c(N)n2)o1	6.0	-5.5	0.0	2.0	4.0	42.0*
CCOc1ccc(/C=C/C(=O)c2cc(Br)ccc(=O)c2O)cc1	21.0	-32.3	21.0	-13.0	28.0	42.0*
COc1cc(C=C2C(=O)OC(c3ccccc3)OC2=O)cc(Br)c1O (configuration not stated)	5.0	3.2	0.0	5.0	1.0	6.0
Cc1ccc(NC(=O)Nc2sc(=S)n(C)c2C)cc1	-1.0	-1.4	-6.0	-11.0	-7.0	-10.0
O=C1Nc2ccc([N+](=O)[O-])cc2OC1CCN1CCN(Cc2ccc3c(c2)OCO3)CC1 (configuration not stated)	-2.0	-2.9	0.0	73.0*	72.0*	47.0*
COc1ccc(C(=O)CN2CCN(S(=O)(=O)c3cccc([N+](=O)[O-])c3)CC2)cc1	-5.0	0.6	-8.0	-7.0	-5.0	-3.0
CCCCN(CCCC)CC(O)COc1ccccc1Br (configuration not stated)	-2.0	39.3*	-5.0	-10.0	-11.0	-8.0
CC1Cc2ccccc2N1C(=O)CSC1=NCCS1 (configuration not stated)	-3.0	0.4	-4.0	-1.0	0.0	0.0
CCOC(=O)C1=Nc2ccccc2C1=[N+]=[N-]	1.0	45.0*	-1.0	-9.0	-8.0	-14.0
COc1ccc(-c2cc(-c3ccc(Br)cc3)nc3ncnn23)cc1OC	-2.0	72.1*	-9.0	-9.0	-9.0	-11.0
COc1ccc(C(=O)O)cc1NC(=S)NC(=O)c1ccc(-c2ccc(Cl)cc2)o1	-1.0	50.4*	0.0	2.0	4.0	5.0
COc1ccccc1NC(=S)NCCSc1ccc(C)cc1	-6.0	33.5*	-6.0	-9.0	-10.0	-6.0
CCn1ccc(C(=O)Nc2ccccc2SC)n1	2.0	-5.2	0.0	-1.0	0.0	-1.0
C=CCN(C(=O)c1ccccn1)C(C(=O)NCc1ccccc1)c1ccccc1F (configuration not stated)	0.0	2.9	0.0	-4.0	-4.0	0.0
O=C(O)CSc1nc(-c2ccccc2)nc2c1oc1ccccc12	-2.0	-3.3	-14.0	-10.0	-13.0	-15.0
COc1cc2[nH]c(=S)nc(Nc3ccc(NC(C)=O)cc3)c2cc1OC	33.0	-0.3	50.0*	31.0	21.0	29.0
Cc1cc(C)c2c(n1)sc1c(=O)[nH]c(SCc3ccccc3)nc12	-3.0	-2.2	-9.0	-13.0	-4.0	-8.0
Cc1ccc(NC(=S)Nc2cccnc2)c(S(=O)(=O)N2CCCCC2)c1	-3.0	-1.8	-4.0	-5.0	0.0	-2.0
CC(=O)c1ccc(N2CCN(C(=O)c3cc(-c4cccnc4)nc4ccc(Br)cc34)CC2)cc1	6.0	32.1*	3.0	1.0	3.0	0.0
N#Cc1c(-c2ccco2)nc(SCC(=O)Nc2ccc(S(N)(=O)=O)cc2)[nH]c1=O	0.0	32.3*	2.0	-4.0	-6.0	-13.0
CCOC(=O)C(NC(=O)c1cccc(Cl)c1)(OCc1ccc(F)cc1)C(F)(F)F (configuration not stated)	-1.0	48.8*	-6.0	-8.0	-5.0	-6.0
CCNC(=O)NC(=O)C(C)Sc1nc2cc(C(=O)OC)ccc2c(=O)n1-c1ccccc1 (configuration not stated)	0.0	42.6*	-5.0	-4.0	-4.0	-12.0
